According to PubChem BioAssay (NCATS):
“And” between values parts separate entries of the source, which are not always exact repeats. Equal values may be shown once. Inconclusive results are not listed. A call without a number means that no potency is given here. A number with no mark means an inactive call. The source made the active and inactive calls. Calls follow the shape of the dose curve; as a rule, active = well fitted cell-killing curve with a large enough effect; inconclusive = small, poorly fitted or top-dose-only effect, or effect the other way; inactive = no such curve, though single readings can be large or run the other way.

Experiment: Viability qHTS for spleen associated tyrosine kinase inhibitor (SYKi) naive MV4-11 cells (AID 1963823); also: nearly all actives have a fitted effect of over 40% in size
Conditions: MV4-11 AML viability, CellTiter-Glo luminescence, 72 h; series mostly up to 45 µM
Text: Department of Medicine, Hematology/Oncology
University Hospital Frankfurt, Germany.
Trials have shown promising clinical activity of the selective SYK inhibitor entospletinib in patients with high expressing HOXA9/MEIS1 acute leukemias. As the development of resistance mechanisms is a common problem in the use of targeted drugs, we performed a chemical library screen to identify drug sensitivities in SYK inhibitor resistant AML cells. […] Glucocorticoids are potent immunosuppressants which work in part by inhibiting the transcription of cytokine genes.
Described herein is a viability screen to look for activity in the SYK inhibitor naive cell line against four NCATS compound libraries (MIPE 5.0, NPC, NPACT, and Kinase) totaling 11372 compounds. Active hits were reacquired for confirmation and further secondary assay testing.
SEQUENCE No. (e.g., 1, 2, 3, etc.); […] (e.g., Cells, Incubation, Reagent, etc.); VALUE; DESCRIPTION.
1; Media; 2uL; white, solid-bottom Corning assay plate.
2; Compounds; 23nL; Echo acoustic dispenser.
3; Cell; 5uL; 500 cells per well.
4: Incubation; 72hr; 37 C, 5% CO2, 95% humidity.
5; Reagent; 3uL; CellTiter-Glo reagent (Promega).
6; Incubation; 10min; room temperature.
7; Detection; Luminescence; ViewLux plate reader (PerkinElmer).
NOTES (numbers refer to Sequence numbers above
1. Quantitative high-throughput screening (qHTS) of small molecule compounds was conducted on naive SYKi MV4-11 cell line.
2. Twenty-three nanoliter of small molecule compounds were added to each assay plates using the Echo acoustic dispenser (Beckman Coulter).
3. Cells were seeded into the assay plates at a final density of 500 cells in 5uL of media per well using the Multi-drop Combi dispenser.
4. Plates were covered with stainless steel gasketed lids and incubated for 72 hours at standard cell culture conditions.
5. Viability was assessed by adding 3uL of CellTiter-Glo detection reagent (Promega).
6. Plates were covered with gasket lids and incubated for 10 minutes at room temperature.
7. Luminescence was measured on a ViewLux plate reader (PerkinElmer).
Potency is read from the fitted curve at half-maximal effect.

SMILES	Potency	viability (% of control)
CCOC(=O)C=C[C@H](C[C@@H]1CCNC1=O)NC(=O)[C@@H](CC(=O)[C@@H](NC(=O)c1cc(C)on1)C(C)C)Cc1ccc(F)cc1	inactive	–
C=C(C)C1CCC2(C(=O)O)CCC3(C(=O)O)C(CCC4C5(C)CCC(O)C(C)(C(=O)O)C5CCC43C)C12 (stereo not given)	inactive	–
CCCCC/C=C\C/C=C\CCCCCCCC(=O)NC(C)c1ccccc1 (stereo not given)	11.9 µM (active)	–
CCOC(=O)CCNc1cc(N2CCc3ccccc3CC2)nc(-c2cccnc2)n1	inactive	–
FC(F)(F)C(Cl)Br (stereo not given)	inactive	–
CC12CC3CC(C)(C1)CC(N)(C3)C2	inactive	–
CC(=O)O[C@H]1CC[C@@]2(C)C(CC[C@@H](C)[C@]23Cc2c(O)cc4c(c2O3)CN([C@@H](CCC(=O)O)C(=O)O)C4=O)C1(C)C (stereo not given in full)	inactive	–
COc1ccc(S(=O)(=O)Nc2nnc(CC(C)C)s2)cc1	inactive	–
C=C1CC2[C@]3(C)C(=C(O)C(=O)[C@@]2(C)[C@]2(C(=O)OC)C(=O)C(C)OC(=O)[C@@]12C)C(C)(C)C(=O)CC3O (stereo not given in full)	inactive	–
COc1cc(C(=O)N2CCC(N3CCN(C)CC3)CC2)ccc1Nc1ncc2c(n1)N(C)c1ccccc1C(=O)N2C	461 nM (active) and 1.32 µM (active)	–
C=C[C@H]1C(O[C@@H]2O[C@H](CO)[C@@H](O)[C@H](O)[C@H]2O)OC=C2C(=O)N3CCc4c([nH]c5ccccc45)C3CC21 (stereo not given in full)	inactive	–
CCN(CC)CCCC(C)Nc1c2ccc(Cl)cc2nc2ccc(OC)cc12 (stereo not given)	4.22 µM (active) and 2.82 µM (active)	–
CC[C@H](CC[C@@H](C)[C@H]1CC[C@H]2[C@@H]3CC=C4C[C@@H](O)CC[C@]4(C)[C@H]3CC[C@]12C)C(C)C	inactive	–
Cc1cc(C)c(CNC(=O)c2cc(-c3ccc(N4CCN(C)CC4)nc3)cc3c2c(C)cn3C(C)C)c(=O)[nH]1	13.2 µM (active) and 18.6 µM (active)	–
COc1cc2nc(N3CCN(C(=O)C4CCCO4)CC3)nc(N)c2cc1OC (stereo not given)	inactive	–
O=C1OC(OC(=O)c2cccnc2Nc2cccc(C(F)(F)F)c2)c2ccccc21 (stereo not given)	inactive	–
COc1ccc(C(=O)C2CCN(CC(=O)N(Cc3nc4c(c(=O)[nH]3)COCC4)CC3CC3)CC2)cc1	inactive	–
CC(C)C(NC(=O)c1ccc2ccccc2n1)C(=O)NC(CC(=O)O)C(=O)COc1c(F)cccc1F (stereo not given)	inactive	–
CC(=O)O[C@@H]1[C@@H](CO)O[C@@](CO)(O[C@H]2O[C@H](COC(=O)/C=C/c3ccccc3)[C@@H](O)[C@H](O)[C@H]2O)[C@H]1O	inactive	–
O=[N+]([O-])c1cccc(S(=O)(=O)NCCNS(=O)(=O)c2cccc([N+](=O)[O-])c2)c1	inactive	–

SMILES	Potency	viability (% of control)
Cc1ccc2nc(NCCN)c3ncc(C)n3c2c1	2.31 µM (active)	–
COc1cc2nc(N3CCN(C(=O)COc4c(OC)cccc4C(C)C)CC3)nc(N)c2cc1OC	20.6 µM (active)	–
COc1cc(Nc2nc3ccccc3nc2NS(=O)(=O)c2ccc(NC(=O)c3ccc(C)c(OC)c3)cc2)cc(OC)c1	18.6 µM (active)	–
CC(C)NC(=O)c1ccc(C=O)cc1	inactive	–
O=C(Nc1cccc(C(F)(F)F)c1)c1ccccc1NCc1ccncc1	8.2 µM (active)	–
C=CC(=O)N1CCN(C(=O)CNc2cc(I)c(Cl)cc2O)CC1	7.31 µM (active)	–
CC1=CC(=O)[C@]2(O[C@@H]3O[C@@H](C)[C@H](O)[C@@H](O)[C@H]3O)C=CO[C@@H](O[C@@H]3O[C@H](CO)[C@@H](O)[C@H](O)[C@H]3O)[C@H]12	inactive	–
COC(=O)Nc1ccc(-c2nc(N3CCOCC3)c3cnn(C4CCN(Cc5cccnc5)CC4)c3n2)cc1	0.517 µM (active)	–
COc1cc(O)c2c(c1)C1=CC(O)C(O)CC1(C)OC2=O (stereo not given)	inactive	–
COC(=O)C1=CO[C@@H](O[C@@H]2O[C@H](CO)[C@@H](O)[C@H](O)[C@H]2O)C2C1C(=O)C[C@H]2C (stereo not given in full)	inactive	–
CC1(C)CC[C@]2(C(=O)O[C@@H]3O[C@H](CO)[C@@H](O)[C@H](O)[C@H]3O)CC[C@]3(C)C(=CCC4[C@@]5(C)C[C@@H](O)[C@H](O)C(CO)(CO)C5CC[C@]43C)C2[C@@H]1O (stereo not given in full)	inactive	–
CC1(C)CC[C@]2(C(=O)O[C@@H]3O[C@H](CO)[C@@H](O)[C@H](O)[C@H]3O)CC[C@]3(C)C(=CCC4[C@@]5(C)CC[C@H](O[C@H]6O[C@H](CO)[C@@H](O)[C@H](O[C@@H]7O[C@H](CO)[C@@H](O)[C@H](O)[C@H]7O)[C@H]6O)C(C)(C)C5CC[C@]43C)[C@@H]2C1 (stereo not given in full)	–	84% [at 9.25 µM]
N#Cc1ccc2[nH]c(O)c(-c3ccc(CN4CCOCC4)cn3)c2c1	inactive	–
Cc1nc2n(c(=O)c1CCN1CCC(c3noc4cc(F)ccc34)CC1)CCC[C@H]2O	inactive	–
COc1cc2c(c(OC)c1OC)-c1ccc(OC)c(=O)cc1[C@@H](NC(C)=O)CC2	23.7 nM (active) and 18.6 nM (active)	–
C[C@@]1(O)[C@H](O)[C@@H](CO)O[C@H]1n1cnc2c(=O)[nH]c(N)nc21	inactive	–
COCCOCC(OC)OC	inactive	–
OC[C@H]1O[C@@H](OCCc2ccc(O)cc2)[C@H](O[C@@H]2OC[C@](O)(CO)[C@H]2O)[C@@H](O)[C@@H]1O	inactive	–
Cc1ccc(C2(C(=O)N3CCC(n4nc(-c5ccccc5)oc4=O)CC3)CC2)cc1	inactive	–
CCCC(=O)OCOC(=O)C1=C(C)NC(C)=C(C(=O)OC)C1c1cccc(Cl)c1Cl (stereo not given)	inactive	–
